This is part of a sample that, as a whole, favours compounds with a hit. Of some 79,000 tested, about 15% had one in any assay. Activity calls are given as the source filed them. No stated cut-off is given here; in the data, active means growth inhibition above about 70%; inactive means the rest.

Here are results for 40 compounds from PubChem BioAssay (NCI).

A short description of one assay: NCI Yeast Anticancer Drug Screen. Data for the cln2 rad14 strain (AID 165).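 Further: 0% = growth equal to vehicle treated cultures.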 Conditions: S. cerevisiae cln2 rad14 strain, at 50.0 µM (retest, dose inferred, filed as 5.0), active compounds read high. Put shortly:
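Growth inhibition, relative to vehicle-treated controls, is the read-out. The test organism is a yeast strain with defined genetic alterations, cln2 rad14.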
Regarding `CC(=O)c1ccc(-[n+]2c(C)cc(-c3ccccc3)cc2C)cc1`, the growth inhibition was -3% (inactive).

In the case of `CN1C(=O)C23CC4=CC=CC(O)C4N2C(=O)C1(CO)SS3` (stereo not drawn), the growth inhibition was 99% (active).

As to `CCN1CCC(O)(c2ccc(O)cc2)C(C(=O)c2ccc(O)cc2)C1` (stereo not drawn), the growth inhibition was 21% (inactive).

As for `CCCCCCCC[As](C)(=O)O`, the growth inhibition was -59% (inactive).

As to `CCCCCCC(=O)[O][Hg][c]1ccccc1`, the growth inhibition was 99% (active).

As for `CCC[CH2][Sn]1([CH2]CCC)[O]C(=O)CN=Cc2ccccc2[O]1`, the growth inhibition was 91% (active).

As for `C[C@]12CC[C@H](O)C[C@@H]1CC[C@@H]1[C@@H]2CC[C@]2(C)C(=O)/C(=C/O)C[C@@H]12`, the growth inhibition was 30% (inactive).

In the case of `CC(CCc1ccccc1)NC(C)C(O)c1ccc(O)cc1` (stereo not drawn), the growth inhibition is 42% (inactive).

Still in this assay, the particulars now being: S. cerevisiae cln2 rad14 strain, at 50.0 µM, active compounds read high.
Take `CCOC(=O)C1C(O)=C(P(=O)(C2=C(O)C(C(=O)OCC)C(c3ccc(OC(C)=O)cc3)C(C(=O)O)C2=O)N(CCCl)CCCl)C(=O)C(C(=O)O)C1c1ccc(OC(C)=O)cc1` (stereo not drawn): the growth inhibition was 66.2% (inactive).

With `c1ccc([As+](c2ccccc2)(c2ccccc2)c2cccc3ccccc23)cc1`, the growth inhibition is 99% (active).

In the case of `CCCCCCCCc1ccc(OCCN(CCCl)CCCl)cc1`, the growth inhibition is 99.3% (active).

For the compound `S=C=NCCc1ccccc1`, the growth inhibition was 28.1% (inactive).

Regarding `COC1=C(Cl)C(=O)c2ccccc2C1=O`, the growth inhibition is 99.1% (active).

For the compound `CN(C)c1ccc(N=Nc2cccc(C(=O)[O-])c2)cc1.CN(C)c1ccc(N=Nc2cccc(C(=O)[O-])c2)cc1.NC1CCCCC1N.O=[N+]([O-])O.[Pt+4]`, the growth inhibition was 44.1% (inactive).

Turning to `CCOC(=O)c1ccc(N=Cc2ccc(N(CCCl)CCCl)cc2C)cc1`, the growth inhibition is 5.3% (inactive).

For `O=c1s[se]c2ccccc12`, the growth inhibition is 92.2% (active).

`CC1CCC2(OC1)OC1C(O)C3C4CCC5CC(OC6OC(CO)C(OC7OC(CO)C(O)C(OC8OCC(O)C(O)C8O)C7OC7OC(CO)C(O)C(OC8OC(CO)C(O)C(O)C8O)C7O)C(O)C6O)C(O)CC5(C)C4CCC3(C)C1C2C` (stereo not drawn): the growth inhibition is 92.3% (active).

As to `CN(C)c1ccc(/C=C/c2cc3scc(-c4ccccc4)[n+]3c3ccccc23)cc1`, the growth inhibition is 99% (active).

With `CSCCC([NH-])C(=O)O.CSCCC([NH-])C(=O)O.[Zn+2]` (stereo not drawn), the growth inhibition was 99.2% (active).

Take `O=C(O)CN1CCN(CC(=O)O)CC(=O)[O][Hg][O]C(=O)C1`: the growth inhibition is 98.3% (active).

Regarding `Cc1c2ccncc2c(CN(CCCl)CCCl)c2c3ccccc3n(C)c12`, the growth inhibition was 88.2% (active).

Regarding `COc1ccc(P2(=S)Oc3ccc(C(c4ccccc4)(c4ccccc4)c4ccccc4)cc3O2)cc1` (stereo not drawn), the growth inhibition is 63.2% (inactive).

In the case of `Cc1cc[n+](C2=C(Nc3c(C)cccc3C)C(=O)c3ccccc3C2=O)cc1`, the growth inhibition was 15.2% (inactive).

Consider `C(#C[PH+](c1ccccc1)c1ccccc1)c1ccccc1.C(#C[PH+](c1ccccc1)c1ccccc1)c1ccccc1.C(#C[PH+](c1ccccc1)c1ccccc1)c1ccccc1.[C-]#[O+].[C-]#[O+].[C-]#[O+].[Cr]`, for which the growth inhibition is 84.5% (active).

For `CC(=O)O.[RuH].c1ccc([PH+](c2ccccc2)c2ccccc2)cc1.c1ccc([PH+](c2ccccc2)c2ccccc2)cc1.c1ccc([PH+](c2ccccc2)c2ccccc2)cc1`, the growth inhibition is 75% (active).

Regarding `O=C(N/N=C/c1cc(Br)cc(Br)c1[O-])c1ccccc1O.O=C(N/N=C/c1cc(Br)cc(Br)c1[O-])c1ccccc1O.[Ni+2]`, the growth inhibition is 31.6% (inactive).

On to `O=C(C[n+]1ccccc1)C1CCc2ccccc2C1` (stereo not drawn), for which the growth inhibition is 39% (inactive).

Turning to `CC(=O)[O-].CC(=O)[O-].O=C(N/N=C/c1cc(Cl)cc(Cl)c1[OH2+])c1ccncc1.[Zn+2]`, the growth inhibition is 38% (inactive).

On to `ClCCN(CCCl)CCN1c2ccc3ccccc3c2Sc2ccc3ccccc3c21`, for which the growth inhibition is -19.2% (inactive).

Consider `C=CCc1cc(Cl)ccc1OC(=O)N(C)C`, for which the growth inhibition is -19.3% (inactive).

Turning to `CC(=O)[O][Sn]([CH3])([CH3])[c]1ccccc1`, the growth inhibition was 74.9% (active).

As for `NCCNCCNCCNCCN` (tested in a mixture with another compound), the growth inhibition is 35.8% (inactive).

In the case of `CC(=O)[CH-]C(C)=O.CC(=O)[CH-]C(C)=O.[O-]c1ccccc1.[O-]c1ccccc1.[Ti+4]`, the growth inhibition is 15.2% (inactive).

For `NC(=O)c1ccc(C(=O)Nc2ccc([As](=O)(O)O)cc2)cc1`, the growth inhibition was 49.4% (inactive).

In the case of `[C-]#[O+].[C-]#[O+].[CH3][Sn]([CH3])[c]1ccccc1.[Fe+5].[c-]1[c-][c-][cH-][c-]1`, the growth inhibition is 95.3% (active).

On to `CC(C)(C)S.[Hg]`, for which the growth inhibition was 99.2% (active).

Consider `O=C(O)C(O)(c1ccc(-c2ccccc2)cc1)c1ccc(-c2ccccc2)cc1`, for which the growth inhibition was 95% (active).

For the compound `Cc1ccc2c(-c3ccccc3)c3ccccc3[s+]c2c1`, the growth inhibition was 99% (active).

Consider `CCOC(=O)[C]1([Pb]([CH3])([CH3])[CH3])N=NC(C(=O)OC)=C1C(=O)OC` (stereo not drawn), for which the growth inhibition was 14.2% (inactive).

Consider `CCCNC1=C(C)C(=O)C2=C(C1=O)[C@H](COC(N)=O)[C@]1(OC)[C@@H]3N[C@@H]3CN21`, for which the growth inhibition is 51.7% (inactive).

With `CC(=O)c1ccc(-[n+]2c(C)cc(-c3ccccc3)cc2C)cc1`, the growth inhibition is 39.6% (inactive).

Regarding `CN1C(=O)C23CC4=CC=CC(O)C4N2C(=O)C1(CO)SS3` (stereo not drawn), the growth inhibition was 92.5% (active).

Take `CCN1CCC(O)(c2ccc(O)cc2)C(C(=O)c2ccc(O)cc2)C1` (stereo not drawn): the growth inhibition is 7.1% (inactive).

In the case of `CCCCCCCC[As](C)(=O)O`, the growth inhibition was 11.4% (inactive).

With `CCCCCCC(=O)[O][Hg][c]1ccccc1`, the growth inhibition is 99% (active).

On to `CCC[CH2][Sn]1([CH2]CCC)[O]C(=O)CN=Cc2ccccc2[O]1`, for which the growth inhibition was 90.8% (active).

As for `C[C@]12CC[C@H](O)C[C@@H]1CC[C@@H]1[C@@H]2CC[C@]2(C)C(=O)/C(=C/O)C[C@@H]12`, the growth inhibition was 96.5% (active).

Take `CC(CCc1ccccc1)NC(C)C(O)c1ccc(O)cc1` (stereo not drawn): the growth inhibition was 68.3% (inactive).
